Data from PubChem BioAssay (NCI).
This is part of a sample that, as a whole, favours compounds with a hit. Of some 83,000 tested, about 20% had one in any assay.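 Single-dose data. Exposure time 48 hours. Values below 10 considered active.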 Calls of active or inactive are those of the source.

Test system: HL-60(TB) leukemia
Assay: NCI-60 one-dose screen, 48 h (100 = growth as untreated, 0 = no growth, -100 = all killed)
Settings: 10 µM unless noted

| SMILES | growth |
| --- | --- |
| O=C1c2cccc(NCCN=Cc3ccccc3O)c2C(=O)c2c(NCCN=Cc3ccccc3O)cccc21 | 31.6% (inactive) |
| O=C1Nc2ccccc2/C1=C/c1cccn1CCCCCn1c2ccccc2c(=O)c2ccccc21 | 47.6% (inactive) |
| CCCCOc1c(N)cccc1C(=O)OCCN(CC)CC | 64.3% (inactive) |
| COc1cc(OC)c(C(=O)/C=C/c2cccc(C#N)c2)c(OC)c1 | -8.6% (active) |
| O=C1/C(=C/c2cccc([N+](=O)[O-])c2)COc2ccc(O)c(O)c21 | -19.5% (active) |
| Cc1cnc(N)nc1OCC(C)(C)CNC(=O)c1cccc(-c2ccc(S(=O)(=O)Nc3ccc4c(c3)N(C(=O)C3CC3)CCC4)cc2)c1 | 18.2% (inactive) |
| CC(C)OC(=O)c1ccc([N+](=O)[O-])cc1 | 121% (inactive) |
| C=C(NC(=O)C(=C)NC(=O)c1csc(C2=NC3c4csc(n4)C4NC(=O)c5csc(n5)C(C(C)(O)C(C)O)NC(=O)C5CSC(=N5)C(=CC)NC(=O)C(C(C)O)NC(=O)c5csc(n5)C3(CC2)NC(=O)C(C)NC(=O)C(=C)NC(=O)C(C)NC(=O)C(C(C)CC)NC2C=Cc3c(C(C)O)cc(nc3C2O)C(=O)OC4C)n1)C(N)=O (centres undefined) | 3.83% (active) |
| COC(=O)C(CC(=O)c1ccc(-c2ccccc2)cc1)c1ccccc1 (centres undefined) | 15.4% (inactive) |
| O=C(Nc1ccc(Cl)c(Cl)c1)Nc1c(Oc2ccc(Cl)c(Cl)c2)ccc(Cl)c1S(=O)(=O)O | 4.23% (active) |
| Cc1cc2c(C)c3cc(C)c(N)cc3nc2cc1N | 19% (inactive) |
| COc1cc2c(cc1OC)C(=O)/C(=C/c1cc(C)c(O)c(C)c1)S2 | -3.56% (active) |
| CN(C)c1ccc(N=Nc2ccc(Br)cn2)c(O)c1 | -41.4% (active) |
| COc1cc(/C=C/C(=O)c2cc(OC)c(OC)c(OC)c2)ccc1Oc1nc2c(c(=O)n(C)c(=O)n2C)n1C | -13.1% (active) |
| Cc1cc(N2CCN(CC(=O)Nc3ccc4c(ccn4Cc4ccccc4)c3)CC2)nc(N2CCOCC2)n1 | 87.3% (inactive) |
| COc1ccc(-c2nc(SCCC(C)C)nc(N/N=C\c3cccc([N+](=O)[O-])c3)c2C#N)cc1 | 97% (inactive) |
| CC(C)(C)[C@H](OCc1cn([C@H]2C[C@@H](O)[C@@H](CO)O2)c(=O)[nH]c1=O)c1ccc(C#Cc2ccccc2)cc1[N+](=O)[O-] | 70.4% (inactive) |
| O=C(c1nc2ccccc2[nH]1)C1[C@@H](c2cccc(O)c2)C2CC3CCCCC3N2[C@@]12C(=O)Nc1cc(Cl)ccc12 (some centres undefined) | 6.59% (active) |
| COc1cc(-c2nn(C(=O)NCCN3CCN(C)CC3)cc2-c2ccncc2)ccc1Cl | 93.2% (inactive) |
| O=c1c2c(c(=O)n1O)c1c3ccc[nH]c3nc1c1nc3[nH]cccc3c12 | 81% (inactive) |

| SMILES | growth |
| --- | --- |
| O=C(Nc1cccc(C(F)(F)F)c1)C(Cl)Cl | 94.1% (inactive) |
| CCC(O)(C(c1ccccc1)c1ccccn1)C(c1ccccc1)c1ccccn1 (centres undefined) | 79% (inactive) |
| CC(=O)NCCCS(=O)(=O)O | 102% (inactive) |
| Cc1ccc(SC2c3ccc(C)cc3Oc3nc(N)c(C#N)c(N)c32)cc1 (centres undefined) | -6.43% (active) |
| CCCCC(CC#N)(CCC)CCC | 104% (inactive) |
| Fc1ccc(-c2cnc3nonc3n2)c(F)c1 | 7.84% (active) |
| O=C(CCCl)OCCOc1ccccc1 | 101% (inactive) |
| COc1ccc(C(=O)COc2cccc(/C=C3\CSc4ccccc4C3=O)c2)cc1 | -55.5% (active) |
| COC(=O)N1CC(Oc2ccccn2)C2CC1c1ccccc1O2 (centres undefined) | 99.8% (inactive) |
| CN(CCCCCl)P(=O)(OCc1ccc([N+](=O)[O-])o1)C(F)(F)c1ccc(CC(=O)NC[C@@H](O)/C=C\[C@@H](O)[C@H](CO)Cc2ccccc2)cc1 (some centres undefined) | 80.3% (inactive) |
| Cc1ccc(S(=O)(=O)c2ccccc2)cc1 | 12.8% (inactive) |
| O=C(CCc1nnco1)c1nc2ccc([N+](=O)[O-])cc2[nH]1 | 120% (inactive) |
| CC(C)(C)n1cc(-c2ccnc(NCCNS(=O)(=O)c3ccc(C(F)(F)F)cc3)c2)c(-c2ccccc2)n1 | 83.9% (inactive) |
| Cc1ccc2c(c1)C(=O)/C(=C/c1ccc(OCC(=O)c3ccccc3)cc1)O2 | 69.9% (inactive) |
| Cc1cn2c(/C=C3/C(=O)Nc4c3ccc3ccccc43)c(C(F)(F)F)nc2s1 | 1.47% (active) |
| COc1ccc(-c2c3c(nn2-c2ccc(N)cc2)CCc2cnoc2-3)cc1OC | 93.1% (inactive) |
| O=C(N/N=C/C=C\c1ccccc1)C(=O)N/N=C/C=C/c1ccccc1 | 110% (inactive) |
| O=[N+]([O-])c1ccccc1NCSc1ccc(Cl)cc1 | 65.7% (inactive) |
| CCN1CCN(C(=O)[C@]23CC[C@@H](C)[C@H](C)[C@H]2C2=CC[C@@H]4[C@@]5(C)C/C(=C/c6cccc(OC)c6OC)C(=O)C(C)(C)[C@@H]5CC[C@@]4(C)[C@]2(C)CC3)CC1 | 2.97% (active) |
